PubChem BioAssay (Tox21)
Results filed as inconclusive are left out. Active and inactive are the calls of the source. Unless noted, calls come from the whole dose curve; as a rule, active = well fitted curve in the direction sought with a large enough effect in the repeat runs; inconclusive = weak or mixed curves; inactive = no such curve, though single readings can be large; an effect the other way counts as inactive or inconclusive.

Experiments:
[1] = qHTS assay to test for compound auto fluorescence at 535 nm (green) in HEK293 cells (AID 720680)
[2] = qHTS assay to test for compound auto fluorescence at 460 nm (blue) in HEK293 cell free culture (AID 720681)
Summary of the method: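 Compounds were added to cell-free DMEM with 10% FBS and fluorescence read directly. The blue channel used 405 nm excitation and 460 nm emission, with triamterene as the reference fluorophore.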

[3] = qHTS assay to test for compound auto fluorescence at 535 nm (green) in HEK293 cell free culture (AID 720682)
Summary of the method: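 Green-channel intensity (Ex/Em 485/535 nm) was recorded from compound-treated wells containing only DMEM with 10% FBS. Fluorescein provided the equivalency standard.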

[4] = qHTS assay to test for compound auto fluorescence at 590 nm (red) in HEK293 cell free culture (AID 720683)
Summary of the method: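 Cell-free wells of DMEM with 10% FBS received compound, and intrinsic fluorescence was read at excitation/emission 540/590 nm. Values expressed as equivalence to Rose Bengal sodium.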

[5] = qHTS assay to test for compound auto fluorescence at 590 nm (red) in HepG2 cell free culture (AID 720684)
Summary of the method: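 Compounds are added to culture medium (MEM, 10% FBS) lacking cells, then fluorescence is read at excitation 540 nm, emission 590 nm, with Rose Bengal sodium as the equivalency standard.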

[6] = qHTS assay to test for compound auto fluorescence at 460 nm (blue) in HepG2 cell free culture (AID 720685)
Summary of the method: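 Compound (23 nL) or DMSO pinned into cell-free MEM with 10% FBS; blue fluorescence read at 405/460 nm excitation/emission, expressed as auto-fluorescence equivalency to triamterene.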

[7] = qHTS assay to test for compound auto fluorescence at 535 nm (green) in HepG2 cell free culture (AID 720686)
[8] = qHTS assay to test for compound auto fluorescence at 460 nm (blue) in HepG2 cells (AID 720687)
Summary of the method: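 HepG2 cells in MEM with 10% FBS, attached overnight at 37 C, were exposed to compound or DMSO for 1 hr at 37 C, 5% CO2. Blue fluorescence was read at 405/460 nm, with triamterene as reference fluorophore.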

[9] = target: Glucocorticoid receptor (Homo sapiens) (UniProt P04150); assay: qHTS assay to identify small molecule agonists of the glucocorticoid receptor (GR) signaling pathway (AID 720691; active = well fitted activation curve with a large enough effect in the signal ratio in the repeat runs, not every such curve was filed as active; the % refers to the signal ratio)
Summary of the method: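 Fluorescence intensity from LiveBLAzer B/G FRET substrate (2 h, room temperature) reports beta-lactamase expression driven by the glucocorticoid response element in GR-bla HeLa cells after 18 h compound exposure at 37 C.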

[10] = target: Glucocorticoid receptor (Homo sapiens) (UniProt P04150); assay: qHTS assay to identify small molecule antagonists of the glucocorticoid receptor (GR) signaling pathway (AID 720692; active = well fitted inhibition curve with a large enough effect in the signal ratio in the repeat runs, not every such curve was filed as active; the % refers to the signal ratio)
Summary of the method: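 HeLa GR-bla cells; cmpd + dex 5 nM final, 18 h 37 C; LiveBLAzer B/G FRET substrate 2 h RT; fluorescence intensity read. Antagonist mode, qHTS.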

[11] = qHTS assay to identify small molecule antagonists of the androgen receptor (AR) signaling pathway - cell viability counter screen (AID 743033; note: nearly all actives have a fitted effect of over 45% in size)
[12] = qHTS assay to identify small molecule antagonists of the androgen receptor (AR) signaling pathway using the MDA cell line - cell viability counter screen (AID 743041; note: nearly all actives have a fitted effect of over 45% in size)
Summary of the method: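 Same-well cytotoxicity was assessed by CellTiter-Fluor in MDA-kb2 AR-luc cells after 16 h of compound treatment under R1881 agonism.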

[13] = qHTS assay for identifying genotoxic compounds that show differential cytotoxicity against isogenic chicken DT40 cell lines with known DNA damage response pathways - wild type cell line (AID 743012); note: nearly all actives have a fitted effect of over 60% in size
Summary of the method: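 Wild type DT40, 300 cells/well, ~0.5 h settle at 37 C/5% CO2; compounds in DMSO added by pintool; 40 h at 37 C/5% CO2; CellTiter-Glo, 30 min RT; luminescence.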

[14] = qHTS assay for identifying genotoxic compounds that show differential cytotoxicity against isogenic chicken DT40 cell lines with known DNA damage response pathways - Rev3 mutant cell line (AID 743014); note: nearly all actives have a fitted effect of over 55% in size
[15] = target: Androgen receptor (Homo sapiens) (UniProt P10275); assay: qHTS assay to identify small molecule antagonists of the androgen receptor (AR) signaling pathway (AID 743035; active = well fitted inhibition curve with a large enough effect in the signal ratio in the repeat runs, not every such curve was filed as active; the % refers to the signal ratio)
Summary of the method: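 Fluorescence from a beta-lactamase FRET substrate (LiveBLAzer B/G, 2 h, room temperature) measured inhibition of R1881-stimulated signaling in GeneBLAzer AR-UAS-bla HEK293 cells exposed to compound for 16 h at 37C.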

[16] = target: Androgen receptor (Homo sapiens) (UniProt P10275); assay: qHTS assay to identify small molecule agonists of the androgen receptor (AR) signaling pathway (AID 743036; active = well fitted activation curve with a large enough effect in the signal ratio in the repeat runs, with a control signal flat, not every such curve was filed as active; the % refers to the signal ratio)
Summary of the method: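 Cell-based FRET reporter assay: HEK293 line with a UAS-beta-lactamase construct, compounds added in DMSO, 16 h exposure at 37C, then 2 h substrate step at room temperature and fluorescence intensity read.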

[17] = target: Androgen receptor (Homo sapiens) (UniProt P10275); assay: qHTS assay to identify small molecule agonists of the androgen receptor (AR) signaling pathway using the MDA cell line (AID 743040; note: nearly all actives have a fitted effect of over 20% in size)
Summary of the method: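 Human breast carcinoma MDA-kb2 reporter cells (MMTV-luc, AR/GR elements) were treated for 16 h at 37C in 0% CO2 following a 5 h settling period. Signal was quantified by ONE-Glo luminescence.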

[18] = target: Androgen receptor (Homo sapiens) (UniProt P10275); assay: qHTS assay to identify small molecule antagonists of the androgen receptor (AR) signaling pathway using the MDA cell line (AID 743042; note: nearly all actives have a fitted effect of over 55% in size)
Summary of the method: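 MDA-kb2 breast carcinoma cells carrying MMTV-luciferase (AR/GR responsive) were co-treated with compounds and the agonist R1881 for 16 h at 37C. Inhibition read as ONE-Glo luminescence; CellTiter-Fluor fluorescence measured in parallel for cytotoxicity.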

[19] = qHTS assay for identifying genotoxic compounds that show differential cytotoxicity against isogenic chicken DT40 cell lines with known DNA damage response pathways - Rad54/Ku70 mutant cell line (AID 743015); note: nearly all actives have a fitted effect of over 60% in size
[20] = qHTS assay to identify small molecule antagonists of the glucocorticoid receptor (GR) signaling pathway - cell viability counter screen (AID 720693); note: nearly all actives have a fitted effect of over 55% in size
% is set by controls: 0 for no effect and ±100 for the full control effect.

Sequence of Glucocorticoid receptor (Homo sapiens) (P04150 whole entry, looked up): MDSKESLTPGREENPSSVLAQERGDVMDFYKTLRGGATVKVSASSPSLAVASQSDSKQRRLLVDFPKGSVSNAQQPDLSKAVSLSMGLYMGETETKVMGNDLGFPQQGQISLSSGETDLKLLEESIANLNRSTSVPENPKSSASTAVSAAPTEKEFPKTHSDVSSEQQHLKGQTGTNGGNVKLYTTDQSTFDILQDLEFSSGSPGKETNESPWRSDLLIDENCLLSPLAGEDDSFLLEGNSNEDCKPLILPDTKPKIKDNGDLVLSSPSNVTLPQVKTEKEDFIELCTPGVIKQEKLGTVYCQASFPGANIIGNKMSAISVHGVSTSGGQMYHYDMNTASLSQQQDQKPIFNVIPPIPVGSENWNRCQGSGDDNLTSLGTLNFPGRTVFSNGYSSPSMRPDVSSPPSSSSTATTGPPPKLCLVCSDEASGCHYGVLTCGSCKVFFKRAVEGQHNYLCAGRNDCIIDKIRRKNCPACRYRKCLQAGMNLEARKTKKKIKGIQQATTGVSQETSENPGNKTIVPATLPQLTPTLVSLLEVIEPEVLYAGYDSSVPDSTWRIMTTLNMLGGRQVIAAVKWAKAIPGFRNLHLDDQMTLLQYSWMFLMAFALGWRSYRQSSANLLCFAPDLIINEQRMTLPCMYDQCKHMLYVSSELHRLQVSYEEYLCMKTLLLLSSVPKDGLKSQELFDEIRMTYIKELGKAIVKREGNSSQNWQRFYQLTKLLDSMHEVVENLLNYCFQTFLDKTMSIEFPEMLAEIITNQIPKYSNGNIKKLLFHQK
Sequence of Androgen receptor (Homo sapiens) (P10275 whole entry, looked up): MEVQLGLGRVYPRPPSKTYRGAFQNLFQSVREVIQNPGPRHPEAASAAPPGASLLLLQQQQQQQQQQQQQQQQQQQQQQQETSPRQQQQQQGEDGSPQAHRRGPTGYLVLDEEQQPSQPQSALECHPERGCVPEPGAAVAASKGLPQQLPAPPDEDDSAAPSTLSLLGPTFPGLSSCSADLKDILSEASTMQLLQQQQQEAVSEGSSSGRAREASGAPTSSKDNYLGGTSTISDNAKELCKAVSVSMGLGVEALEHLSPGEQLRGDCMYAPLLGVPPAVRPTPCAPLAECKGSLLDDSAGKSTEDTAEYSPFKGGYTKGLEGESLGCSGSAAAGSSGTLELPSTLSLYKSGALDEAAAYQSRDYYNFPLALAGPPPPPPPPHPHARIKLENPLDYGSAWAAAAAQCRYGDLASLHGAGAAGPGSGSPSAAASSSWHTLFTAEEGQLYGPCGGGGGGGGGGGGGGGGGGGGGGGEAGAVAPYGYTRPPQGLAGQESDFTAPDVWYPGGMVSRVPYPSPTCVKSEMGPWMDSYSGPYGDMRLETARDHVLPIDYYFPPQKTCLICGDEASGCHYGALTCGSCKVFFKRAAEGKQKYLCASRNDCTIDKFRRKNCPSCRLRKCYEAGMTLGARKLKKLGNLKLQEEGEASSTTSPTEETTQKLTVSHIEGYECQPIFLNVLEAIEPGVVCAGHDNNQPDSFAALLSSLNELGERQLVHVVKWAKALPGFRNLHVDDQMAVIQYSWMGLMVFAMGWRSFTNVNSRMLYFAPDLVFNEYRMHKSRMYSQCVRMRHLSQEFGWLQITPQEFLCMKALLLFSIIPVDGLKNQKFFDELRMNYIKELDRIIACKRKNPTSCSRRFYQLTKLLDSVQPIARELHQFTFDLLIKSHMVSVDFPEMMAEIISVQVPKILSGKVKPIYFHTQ

CC(C)CC(=O)O
inactive: outcome [1] | outcome [2] | outcome [3] | outcome [4] | outcome [5] | outcome [6] | outcome [7] | outcome [8] | Potency [9] | outcome [10] | Potency [11] | Potency [12]

O=C(O)c1cc(Cl)cc([N+](=O)[O-])c1Cl
inactive: outcome [1] | outcome [2] | outcome [3] | outcome [4] | outcome [5] | outcome [6] | outcome [7] | outcome [8] | Potency [9] | outcome [10] | Potency [13] | Potency [14] | Potency [11] | Potency [15] | outcome [16] | outcome [17] | Potency [12] | Potency [18]

Cc1ccsc1/C=C/C1=NCCCN1C
inactive: fluorescence, % of fluorescein [1] 0.007% [at 18.6 µM] | fluorescence, % of fluorescent control [2] -0.0198% [at 18.6 µM] | activity change [3] 0.0151% [at 18.6 µM] | fluorescence, % of fluorescent control [4] -0.0392% [at 18.6 µM] | fluorescence, % of Rose Bengal [5] -0.469% [at 18.6 µM] | fluorescence, % of fluorescent control [6] -0.0937% [at 18.6 µM] | fluorescence, % of fluorescein control [7] -0.205% [at 18.6 µM] | fluorescence, % of fluorescent control [8] 0.164% [at 18.6 µM] | Potency [9] | outcome [10] | Potency [13] | Potency [14] | Potency [19] | Potency [11] | Potency [12]

O=C1O[C@@H]2[C@@H](O)[C@H](O)O[C@@H]2[C@H]1O
inactive: outcome [1] | outcome [2] | outcome [3] | outcome [4] | outcome [5] | outcome [6] | outcome [7] | outcome [8] | Potency [9] | outcome [10] | outcome [20] | Potency [13] | Potency [14] | Potency [19] | Potency [11] | Potency [12]

COc1ccc2c(c1OC)C(=O)O[C@@H]2[C@H]1c2c(cc3c(c2OC)OCO3)CCN1C
inactive: outcome [1] | outcome [2] | outcome [3] | outcome [4] | outcome [5] | outcome [6] | outcome [7] | outcome [8] | outcome [10] | outcome [20] | Potency [13] | Potency [19] | Potency [11] | Potency [12]

CCCCC(CC)COCCO (stereo not drawn)
inactive: outcome [1] | outcome [2] | outcome [3] | outcome [4] | outcome [5] | outcome [6] | outcome [7] | outcome [8] | Potency [9] | outcome [20] | Potency [13] | Potency [14] | Potency [19] | Potency [11] | Potency [12]

COc1ccc(S(=O)(=O)N2c3ccc(Cl)cc3[C@@](O)(c3ccccc3Cl)[C@H]2C(=O)N2CCC[C@@H]2C(N)=O)cc1OC
inactive: outcome [1] | outcome [2] | outcome [3] | outcome [4] | outcome [5] | outcome [6] | outcome [7] | outcome [8] | Potency [9] | outcome [20] | Potency [13] | Potency [14] | Potency [11] | Potency [12]

CC1=C(C(=O)O)N2C(=O)[C@@H](NC(=O)[C@H](N)c3ccc(O)cc3)[C@H]2SC1
inactive: fluorescence, % of fluorescein [1] 0.159% [at 18.6 µM] | fluorescence, % of fluorescent control [2] 0.558% [at 18.6 µM] | activity change [3] 0.0539% [at 18.6 µM] | fluorescence, % of fluorescent control [4] -0.034% [at 18.6 µM] | fluorescence, % of Rose Bengal [5] -0.146% [at 18.6 µM] | fluorescence, % of fluorescent control [6] 0.197% [at 18.6 µM] | fluorescence, % of fluorescein control [7] 0.179% [at 18.6 µM] | fluorescence, % of fluorescent control [8] 0.189% [at 18.6 µM] | outcome [10] | outcome [20] | Potency [13] | Potency [14] | Potency [11] | Potency [12]
